Test results taken from PubChem BioAssay (NCI).
The panel holds about 79,000 compounds, 15% with a hit somewhere; the sample as a whole holds those more often. Calls of active or inactive are those of the source. Rule as the data show it: active = growth inhibition above about 70%; inactive = the rest.

Tests used:
[1] = NCI Yeast Anticancer Drug Screen. Data for the rad52 strain (AID 147);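 also: 0% = growth of vehicle-treated control cultures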; details: S. cerevisiae rad52 mutant growth inhibition, active compounds read high
Procedure, shortened: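 Vehicle-treated cultures served as the reference for growth inhibition of compound-exposed yeast bearing a DNA repair mutation.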

[2] = NCI Yeast Anticancer Drug Screen. Data for the wt1 strain (AID 149);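 also: 0% = growth of vehicle-treated wt1 cultures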; details: S. cerevisiae wt1 strain (SPY 50644) growth inhibition, active compounds read high
Procedure, shortened: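 Readout: yeast growth inhibition, normalised to vehicle controls, in the wt1 strain exposed to test compounds.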

[3] = NCI Yeast Anticancer Drug Screen. Data for the rad50EPP+ strain (AID 151);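 also: 0% = growth of vehicle-treated control cultures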; details: S. cerevisiae rad50 mutant strain, active compounds read high
Procedure, shortened: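 In this screen, rad50EPP+ yeast were exposed to compounds. Growth inhibition was scored against vehicle-treated controls.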

[4] = NCI Yeast Anticancer Drug Screen. Data for the mgt1 strain (AID 153); details: S. cerevisiae mgt1 mutant growth inhibition, active compounds read high
Procedure, shortened: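 mgt1 strain exposed; growth vs vehicle control recorded as inhibition.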

[5] = NCI Yeast Anticancer Drug Screen. Data for the rad50 strain (AID 155);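 also: 0% = growth of vehicle-only cultures of the same strain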; details: S. cerevisiae rad50 strain growth inhibition, active compounds read high
Procedure, shortened: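 Compounds were tested on a yeast strain with an engineered DNA damage repair alteration; the reported value is growth inhibition normalised to vehicle treatment.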

[6] = NCI Yeast Anticancer Drug Screen. Data for the mec2-1 strain (AID 157); details: S. cerevisiae mec2-1 strain, active compounds read high
Procedure, shortened: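 Vehicle-treated cultures served as reference for growth inhibition of compound-exposed mec2-1 yeast.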

[7] = NCI Yeast Anticancer Drug Screen. Data for the rad14 strain (AID 159);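 also: 0% = growth of vehicle-treated control cultures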; details: S. cerevisiae rad14 strain growth inhibition, active compounds read high
Procedure, shortened: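 Compound-treated yeast with a defined DNA-repair lesion; growth inhibition normalised to vehicle-treated cultures.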

[8] = NCI Yeast Anticancer Drug Screen. Data for the sgs1 mgt1 strain (AID 161);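 also: 0% = growth of cultures given vehicle only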; details: S. cerevisiae sgs1 mgt1 strain, active compounds read high
Procedure, shortened: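 Read-out: growth inhibition vs vehicle controls. Cells: mutant yeast strain deficient in DNA damage repair.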

[9] = NCI Yeast Anticancer Drug Screen. Data for the CLN2oe strain (AID 163);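 also: 0% = growth of vehicle-only control cultures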; details: S. cerevisiae CLN2oe strain, active compounds read high
Procedure, shortened: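 Inhibition relative to vehicle-treated yeast is reported. Cells: strain with genetic alteration in cell-cycle control, grown with compound.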

[10] = NCI Yeast Anticancer Drug Screen. Data for the cln2 rad14 strain (AID 165);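 also: 0% = growth equal to vehicle treated cultures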; details: S. cerevisiae cln2 rad14 strain, active compounds read high
Procedure, shortened: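 Each compound was tested on cln2 rad14 yeast. Inhibition of growth was calculated against vehicle-exposed controls.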

[11] = NCI Yeast Anticancer Drug Screen. Data for the bub3 strain (AID 167); details: S. cerevisiae bub3 mutant strain, active compounds read high
Procedure, shortened: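 Growth of a checkpoint-deficient yeast mutant is measured after compound exposure. Values represent inhibition relative to vehicle.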

[12] = NCI Yeast Anticancer Drug Screen. Data for the wt2 strain (AID 169);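 also: 0% = growth of vehicle-treated yeast cultures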; details: S. cerevisiae wt2 strain growth inhibition, active compounds read high
Procedure, shortened: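 Inhibition of yeast growth was determined after compound treatment, normalised to controls receiving only vehicle.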

[13] = NCI Yeast Anticancer Drug Screen. Data for the mlh1 strain (AID 171);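 also: 0% = growth of vehicle-treated control cultures of the same strain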; details: S. cerevisiae mlh1 strain growth inhibition, active compounds read high
Procedure, shortened: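 Vehicle-normalised growth inhibition of a repair- or checkpoint-altered yeast strain following compound treatment.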

[14] = NCI Yeast Anticancer Drug Screen. Data for the sgs1 strain (AID 173);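 also: 0% = growth of vehicle-only control cultures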; details: S. cerevisiae sgs1 mutant, active compounds read high
Procedure, shortened: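 Screen format: yeast with repair or checkpoint alterations, compound exposure, growth read relative to vehicle.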

[15] = NCI Yeast Anticancer Drug Screen. Data for the mlh1 rad18 strain (AID 175); details: S. cerevisiae mlh1 rad18 strain growth inhibition, active compounds read high
Procedure, shortened: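 Vehicle-treated cultures served as the reference for growth inhibition in a yeast strain carrying DNA damage repair alterations exposed to each compound.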

[16] = NCI Yeast Anticancer Drug Screen. Data for the rad18 strain (AID 177); details: S. cerevisiae rad18 mutant growth inhibition, active compounds read high
Procedure, shortened: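 Test articles were incubated with altered yeast defective in DNA damage repair. Results are given as inhibition of growth versus vehicle.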

[17] = at 5.0 µM (retest, dose inferred, filed as 0.5)
[18] = at 50.0 µM (retest, dose inferred, filed as 5.0)

Measured: growth inhibition

Cc1ccc(-n2cc(-c3ccc(Cl)cc3)c(C#N)c2N)cc1
inactive: [1]; at 1.2 µM 0% | [1]; at 3.7 µM 1% | [1]; at 11.0 µM 6% | [1]; at 33.0 µM 17% | [1]; at 100.0 µM 23% | [2]; at 1.2 µM -4% | [2]; at 3.7 µM -2% | [2]; at 11.0 µM 1% | [2]; at 33.0 µM -2% | [2]; at 100.0 µM -3% | [3]; at 1.2 µM -1% | [3]; at 3.7 µM 3% | [3]; at 11.0 µM 23% | [3]; at 33.0 µM 56% | [3]; at 100.0 µM 56% | [4]; at 1.2 µM 1% | [4]; at 3.7 µM -4% | [4]; at 11.0 µM 2% | [4]; at 33.0 µM -41% | [4]; at 100.0 µM -3% | [5]; at 1.2 µM -3% | [5]; at 3.7 µM -3% | [5]; [17] 13% | [5]; at 11.0 µM -31% | [5]; at 33.0 µM 4% | [5]; [18] 69% | [5]; at 50.0 µM 63.3% | [5]; at 100.0 µM 13% | [6]; at 1.2 µM 0% | [6]; at 3.7 µM -8% | [6]; [17] -3% | [6]; at 11.0 µM -4% | [6]; at 33.0 µM -4% | [6]; [18] 43% | [6]; at 50.0 µM 47.3% | [6]; at 100.0 µM 1% | [7]; at 1.2 µM -1% | [7]; at 3.7 µM 1% | [7]; at 11.0 µM -1% | [7]; at 33.0 µM -12% | [7]; at 100.0 µM 5% | [8]; [17] -3% | [8]; [18] 52% | [8]; at 50.0 µM 67.6% | [9]; at 1.2 µM -6% | [9]; at 3.7 µM -13% | [9]; at 11.0 µM -12% | [9]; at 33.0 µM -7% | [9]; at 100.0 µM -4% | [10]; [17] -9% | [10]; [18] 7% | [10]; at 50.0 µM 43.6% | [11]; at 1.2 µM -6% | [11]; at 3.7 µM -5% | [11]; [17] -33% | [11]; at 11.0 µM 3% | [11]; at 33.0 µM -2% | [11]; [18] 64% | [11]; at 50.0 µM 61.6% | [11]; at 100.0 µM 8% | [12]; at 1.2 µM -1% | [12]; at 3.7 µM -1% | [12]; at 11.0 µM 1% | [12]; at 33.0 µM 3% | [12]; at 100.0 µM 4% | [13]; at 1.2 µM -6% | [13]; at 3.7 µM -5% | [13]; at 11.0 µM -1% | [13]; at 33.0 µM -2% | [13]; at 100.0 µM -4% | [14]; at 1.2 µM -2% | [14]; at 3.7 µM 0% | [14]; at 11.0 µM 2% | [14]; at 33.0 µM 10% | [14]; at 100.0 µM 16% | [15]; [17] -15% | [15]; [18] 55% | [16]; at 1.2 µM -5% | [16]; at 3.7 µM 1% | [16]; at 11.0 µM 4% | [16]; at 33.0 µM 6% | [16]; at 100.0 µM 41%
active: [15]; at 50.0 µM 78.3%

CCCCCCCCCCCCCCCCCCN(C)CC(COP(=O)([O-])OCC[N+](C)(C)C)OC (stereo unspecified)
inactive: [1]; at 1.2 µM -14% | [1]; at 3.7 µM -24% | [2]; at 1.2 µM 0% | [2]; at 3.7 µM -2% | [3]; at 1.2 µM -4% | [3]; at 3.7 µM 43% | [4]; at 1.2 µM 21% | [4]; at 3.7 µM 32% | [5]; at 1.2 µM 8% | [5]; at 3.7 µM 18% | [5]; [17] 17% | [6]; at 1.2 µM 13% | [6]; at 3.7 µM 18% | [6]; [17] 11% | [7]; at 1.2 µM 2% | [7]; at 3.7 µM 4% | [9]; at 1.2 µM 15% | [9]; at 3.7 µM 6% | [10]; [17] 22% | [11]; at 1.2 µM 9% | [11]; at 3.7 µM -8% | [11]; [17] 33% | [12]; at 1.2 µM -1% | [12]; at 3.7 µM 0% | [12]; at 11.0 µM -17% | [12]; at 33.0 µM 60% | [13]; at 1.2 µM 5% | [13]; at 3.7 µM 11% | [14]; at 1.2 µM -15% | [14]; at 3.7 µM -1% | [15]; [17] 7% | [16]; at 1.2 µM -6% | [16]; at 3.7 µM 11%
active: [1]; at 11.0 µM 97% | [1]; at 33.0 µM 98% | [1]; at 100.0 µM 98% | [2]; at 11.0 µM 97% | [2]; at 33.0 µM 99% | [2]; at 100.0 µM 99% | [3]; at 11.0 µM 98% | [3]; at 33.0 µM 98% | [3]; at 100.0 µM 98% | [4]; at 11.0 µM 97% | [4]; at 33.0 µM 99% | [4]; at 100.0 µM 98% | [5]; at 11.0 µM 98% | [5]; at 33.0 µM 98% | [5]; [18] 98% | [5]; at 50.0 µM 88.2% | [5]; at 100.0 µM 98% | [6]; at 11.0 µM 94% | [6]; at 33.0 µM 99% | [6]; [18] 99% | [6]; at 50.0 µM 93.4% | [6]; at 100.0 µM 99% | [7]; at 11.0 µM 98% | [7]; at 33.0 µM 99% | [7]; at 100.0 µM 99% | [8]; [17] 78% | [8]; [18] 99% | [8]; at 50.0 µM 91.1% | [9]; at 11.0 µM 96% | [9]; at 33.0 µM 98% | [9]; at 100.0 µM 98% | [10]; [18] 98% | [10]; at 50.0 µM 89.8% | [11]; at 11.0 µM 98% | [11]; at 33.0 µM 98% | [11]; [18] 99% | [11]; at 50.0 µM 90% | [11]; at 100.0 µM 98% | [12]; at 100.0 µM 98% | [13]; at 11.0 µM 98% | [13]; at 33.0 µM 99% | [13]; at 100.0 µM 99% | [14]; at 11.0 µM 97% | [14]; at 33.0 µM 99% | [14]; at 100.0 µM 99% | [15]; [18] 98% | [15]; at 50.0 µM 89.5% | [16]; at 11.0 µM 98% | [16]; at 33.0 µM 98% | [16]; at 100.0 µM 98%
